Measurements: the supplement of paper PMC10849652
Of roughly 8,800 targets only a part is listed; those with a hit were picked by preference. About 0.5% of all pairs of compound and target were hits. Values without a mark were called inactive.

Experiments:
Experiment in all cases: log2 fold change, soluble protein after heating vs DMSO (PISA); higher = thermal stabilisation; K562 lysate, 10 uM; active = over 0.2 and 3.5 SD of the protein, either way, in both replicates (recomputed)
alvocidib = compound: CN1CC[C@H](c2c(O)cc(O)c3c(=O)cc(-c4ccccc4Cl)oc23)[C@H](O)C1 [alvocidib]
Procedure, shortened: (§1)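 Following dounce homogenisation of K562 pellets in PBS pH 7.4 with 1 mM MgCl2, crude extract at 1 mg/mL protein was incubated for 30 min with 10 μM compound. Aliquots were then heated for 3 min over 48°C-58°C and pooled, NP-40 was added to 0.5% at 4°C, and soluble protein was recovered as the supernatant at 21,000xg for 90 min. Channel-sum-equalised TMTpro 16plex LC-MS/MS quantified this protein. Each value, from duplicates, is a log-two fold change in thermal stability relative to solvent controls.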

Tubastatin A = compound: CN1CCc2c(c3ccccc3n2Cc2ccc(C(=O)NO)cc2)C1 [Tubastatin A]
Procedure, shortened: as §1

[1] = compound: CNC(=O)C1=CC=CC=C1NC2=NC(=NC=C2Cl)NC3=C(C=C(C=C3)N4CCOCC4)OC
Procedure, shortened: as §1

defactinib = compound: CNC(=O)c1ccc(Nc2ncc(C(F)(F)F)c(NCc3nccnc3N(C)S(C)(=O)=O)n2)cc1 [defactinib]
Procedure, shortened: as §1

[2] = compound: CNc1nc(-c2ccc3c(N)n[nH]c3c2)cc(N2C[C@@H](C(=O)NC3CCCCC3)CC[C@H]2C)n1
Procedure, shortened: as §1

encorafenib = compound: COC(=O)N[C@@H](C)CNc1nccc(-c2cn(C(C)C)nc2-c2cc(Cl)cc(NS(C)(=O)=O)c2F)n1 [encorafenib]
Procedure, shortened: as §1

[3] = compound: COC(=O)[C@H](CCSC)NC(=O)C1=C(C=C(C=C1)NC[C@H](CS)N)C2=CC=CC=C2
Procedure, shortened: as §1

alisertib = compound: COc1cc(Nc2ncc3c(n2)-c2ccc(Cl)cc2C(c2c(F)cccc2OC)=NC3)ccc1C(=O)O [alisertib]
Procedure, shortened: as §1

[4] = compound: COc1cc2nc(-c3cc(F)ccc3O)nc(N[C@@H]3CNC[C@H]3C(C)(C)O)c2cc1OC
Procedure, shortened: as §1

gefitinib = compound: COc1cc2ncnc(Nc3ccc(F)c(Cl)c3)c2cc1OCCCN1CCOCC1 [gefitinib]
Procedure, shortened: as §1

lapatinib = compound: CS(=O)(=O)CCNCc1ccc(-c2ccc3ncnc(Nc4ccc(OCc5cccc(F)c5)c(Cl)c4)c3c2)o1 [lapatinib]
Procedure, shortened: as §1

crizotinib = compound: C[C@@H](Oc1cc(-c2cnn(C3CCNCC3)c2)cnc1N)c1c(Cl)ccc(F)c1Cl [crizotinib]
Procedure, shortened: as §1

[5] = compound: C[C@H](C1=CC=C(C=C1)C(=O)NC2=C3C=CNC3=NC=C2)N
Procedure, shortened: as §1

duvelisib = compound: C[C@H](Nc1ncnc2nc[nH]c12)c1cc2cccc(Cl)c2c(=O)n1-c1ccccc1 [duvelisib]
Procedure, shortened: as §1

gandotinib = compound: Cc1cc(Nc2cc(CN3CCOCC3)c3nc(C)c(Cc4ccc(Cl)cc4F)n3n2)n[nH]1 [gandotinib]
Procedure, shortened: as §1

tozasertib = compound: Cc1cc(Nc2cc(N3CCN(C)CC3)nc(Sc3ccc(NC(=O)C4CC4)cc3)n2)n[nH]1 [tozasertib]
Procedure, shortened: as §1

doramapimod = compound: Cc1ccc(-n2nc(C(C)(C)C)cc2NC(=O)Nc2ccc(OCCN3CCOCC3)c3ccccc23)cc1 [doramapimod]
Procedure, shortened: as §1

[6] = compound: Cc1cccc(CC(=O)N2CCc3c2ccc(-c2cn(C)c4ncnc(N)c24)c3F)n1
Procedure, shortened: as §1

pictilisib = compound: CS(=O)(=O)N1CCN(Cc2cc3nc(-c4cccc5[nH]ncc45)nc(N4CCOCC4)c3s2)CC1 [pictilisib]
Procedure, shortened: as §1

bafetinib = compound: Cc1ccc(NC(=O)c2ccc(CN3CC[C@H](N(C)C)C3)c(C(F)(F)F)c2)cc1Nc1nccc(-c2cncnc2)n1 [bafetinib]
Procedure, shortened: as §1

Sequence of UniProt Q9NR50 (Q9NR50 whole entry, looked up): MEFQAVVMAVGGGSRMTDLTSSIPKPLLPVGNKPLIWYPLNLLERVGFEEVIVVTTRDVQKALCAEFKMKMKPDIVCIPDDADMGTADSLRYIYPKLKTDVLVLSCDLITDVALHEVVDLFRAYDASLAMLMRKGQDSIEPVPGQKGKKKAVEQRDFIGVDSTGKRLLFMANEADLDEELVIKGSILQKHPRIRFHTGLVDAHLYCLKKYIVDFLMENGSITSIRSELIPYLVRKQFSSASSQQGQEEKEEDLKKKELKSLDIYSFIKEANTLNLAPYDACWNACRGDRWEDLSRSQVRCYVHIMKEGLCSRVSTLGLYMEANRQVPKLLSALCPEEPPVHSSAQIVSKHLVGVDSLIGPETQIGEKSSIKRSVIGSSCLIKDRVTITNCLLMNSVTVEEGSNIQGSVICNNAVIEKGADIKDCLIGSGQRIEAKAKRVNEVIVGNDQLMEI
Sequence of UniProt P02774 (P02774 whole entry, looked up): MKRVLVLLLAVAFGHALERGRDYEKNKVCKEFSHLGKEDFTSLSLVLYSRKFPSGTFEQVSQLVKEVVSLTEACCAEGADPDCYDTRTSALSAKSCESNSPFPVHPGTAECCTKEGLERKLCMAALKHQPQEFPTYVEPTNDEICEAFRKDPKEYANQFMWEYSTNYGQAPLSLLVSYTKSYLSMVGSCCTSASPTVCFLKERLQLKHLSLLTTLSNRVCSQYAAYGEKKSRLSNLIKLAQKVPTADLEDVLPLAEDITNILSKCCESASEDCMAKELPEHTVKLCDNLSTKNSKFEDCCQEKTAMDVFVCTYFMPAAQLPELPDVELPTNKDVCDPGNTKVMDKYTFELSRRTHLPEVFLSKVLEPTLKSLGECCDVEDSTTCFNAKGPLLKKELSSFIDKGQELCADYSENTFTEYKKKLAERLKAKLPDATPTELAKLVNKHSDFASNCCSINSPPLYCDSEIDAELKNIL
Sequence of UniProt Q13409 (Q13409 whole entry, looked up): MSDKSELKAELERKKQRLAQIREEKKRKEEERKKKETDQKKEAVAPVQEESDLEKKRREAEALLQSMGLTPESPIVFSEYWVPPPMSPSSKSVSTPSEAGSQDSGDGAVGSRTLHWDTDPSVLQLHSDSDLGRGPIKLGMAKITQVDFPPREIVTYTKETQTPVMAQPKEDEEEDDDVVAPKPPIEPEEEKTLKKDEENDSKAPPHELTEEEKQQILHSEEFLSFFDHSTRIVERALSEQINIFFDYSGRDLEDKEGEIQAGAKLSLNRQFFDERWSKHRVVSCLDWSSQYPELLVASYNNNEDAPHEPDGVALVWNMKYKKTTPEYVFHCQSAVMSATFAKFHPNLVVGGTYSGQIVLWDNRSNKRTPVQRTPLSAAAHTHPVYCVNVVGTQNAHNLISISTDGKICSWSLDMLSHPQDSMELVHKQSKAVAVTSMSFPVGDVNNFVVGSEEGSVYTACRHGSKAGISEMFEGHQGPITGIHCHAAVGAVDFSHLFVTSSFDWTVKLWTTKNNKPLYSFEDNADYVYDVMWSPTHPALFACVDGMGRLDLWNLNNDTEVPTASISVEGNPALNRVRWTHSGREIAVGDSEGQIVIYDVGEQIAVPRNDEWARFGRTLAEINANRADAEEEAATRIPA
Sequence of UniProt Q5HYJ3 (Q5HYJ3 whole entry, looked up): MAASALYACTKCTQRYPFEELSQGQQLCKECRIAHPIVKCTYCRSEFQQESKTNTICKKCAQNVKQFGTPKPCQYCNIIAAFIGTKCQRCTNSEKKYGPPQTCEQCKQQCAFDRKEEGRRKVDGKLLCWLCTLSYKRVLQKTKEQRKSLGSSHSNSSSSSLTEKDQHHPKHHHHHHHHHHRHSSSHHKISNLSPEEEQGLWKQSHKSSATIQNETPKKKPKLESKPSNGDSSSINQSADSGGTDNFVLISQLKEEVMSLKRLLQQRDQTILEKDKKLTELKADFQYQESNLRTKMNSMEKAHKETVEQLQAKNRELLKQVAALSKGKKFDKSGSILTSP
Sequence of UniProt Q9Y6B2 (Q9Y6B2 whole entry, looked up): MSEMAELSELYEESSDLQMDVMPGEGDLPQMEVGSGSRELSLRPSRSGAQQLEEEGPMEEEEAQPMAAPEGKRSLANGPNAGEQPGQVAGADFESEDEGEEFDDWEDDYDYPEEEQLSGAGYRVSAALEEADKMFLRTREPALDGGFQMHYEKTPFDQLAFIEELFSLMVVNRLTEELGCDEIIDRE
Sequence of UniProt Q08426 (Q08426 whole entry, looked up): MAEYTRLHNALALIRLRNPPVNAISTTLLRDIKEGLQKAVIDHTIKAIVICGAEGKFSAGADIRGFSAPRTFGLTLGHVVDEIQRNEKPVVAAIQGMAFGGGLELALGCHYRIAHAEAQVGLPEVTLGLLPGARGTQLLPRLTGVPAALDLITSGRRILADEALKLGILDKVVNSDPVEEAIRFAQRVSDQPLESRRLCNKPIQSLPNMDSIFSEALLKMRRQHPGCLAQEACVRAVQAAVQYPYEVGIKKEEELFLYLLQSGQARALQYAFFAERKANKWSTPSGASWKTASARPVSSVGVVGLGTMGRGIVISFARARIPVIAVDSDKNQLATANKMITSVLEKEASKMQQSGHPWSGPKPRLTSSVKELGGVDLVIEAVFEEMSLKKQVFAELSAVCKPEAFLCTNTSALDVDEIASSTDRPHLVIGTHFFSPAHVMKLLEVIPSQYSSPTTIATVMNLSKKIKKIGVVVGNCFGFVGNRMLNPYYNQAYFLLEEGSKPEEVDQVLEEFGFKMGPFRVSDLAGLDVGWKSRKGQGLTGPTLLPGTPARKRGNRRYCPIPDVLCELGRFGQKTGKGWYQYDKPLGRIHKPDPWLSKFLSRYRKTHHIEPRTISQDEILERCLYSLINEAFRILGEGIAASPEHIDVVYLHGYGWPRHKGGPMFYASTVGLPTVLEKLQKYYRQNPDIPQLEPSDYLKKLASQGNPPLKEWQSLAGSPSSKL
Sequence of UniProt P23919 (P23919 whole entry, looked up): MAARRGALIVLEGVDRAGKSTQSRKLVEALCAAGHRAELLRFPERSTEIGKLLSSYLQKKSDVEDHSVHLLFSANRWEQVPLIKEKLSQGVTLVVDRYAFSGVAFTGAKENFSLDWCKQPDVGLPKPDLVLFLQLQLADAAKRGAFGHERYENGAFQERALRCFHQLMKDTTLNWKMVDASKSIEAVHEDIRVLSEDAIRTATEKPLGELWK
Sequence of UniProt Q9H790 (Q9H790 whole entry, looked up): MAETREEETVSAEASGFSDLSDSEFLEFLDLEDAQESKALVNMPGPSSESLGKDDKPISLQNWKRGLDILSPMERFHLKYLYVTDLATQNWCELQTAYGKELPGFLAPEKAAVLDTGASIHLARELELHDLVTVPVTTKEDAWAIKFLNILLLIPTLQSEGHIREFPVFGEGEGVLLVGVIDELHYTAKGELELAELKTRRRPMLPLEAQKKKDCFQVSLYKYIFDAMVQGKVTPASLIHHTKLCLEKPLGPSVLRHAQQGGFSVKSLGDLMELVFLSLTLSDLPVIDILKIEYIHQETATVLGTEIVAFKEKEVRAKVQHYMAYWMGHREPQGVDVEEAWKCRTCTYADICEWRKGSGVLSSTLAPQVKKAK
Sequence of UniProt Q96KP1 (Q96KP1 whole entry, looked up): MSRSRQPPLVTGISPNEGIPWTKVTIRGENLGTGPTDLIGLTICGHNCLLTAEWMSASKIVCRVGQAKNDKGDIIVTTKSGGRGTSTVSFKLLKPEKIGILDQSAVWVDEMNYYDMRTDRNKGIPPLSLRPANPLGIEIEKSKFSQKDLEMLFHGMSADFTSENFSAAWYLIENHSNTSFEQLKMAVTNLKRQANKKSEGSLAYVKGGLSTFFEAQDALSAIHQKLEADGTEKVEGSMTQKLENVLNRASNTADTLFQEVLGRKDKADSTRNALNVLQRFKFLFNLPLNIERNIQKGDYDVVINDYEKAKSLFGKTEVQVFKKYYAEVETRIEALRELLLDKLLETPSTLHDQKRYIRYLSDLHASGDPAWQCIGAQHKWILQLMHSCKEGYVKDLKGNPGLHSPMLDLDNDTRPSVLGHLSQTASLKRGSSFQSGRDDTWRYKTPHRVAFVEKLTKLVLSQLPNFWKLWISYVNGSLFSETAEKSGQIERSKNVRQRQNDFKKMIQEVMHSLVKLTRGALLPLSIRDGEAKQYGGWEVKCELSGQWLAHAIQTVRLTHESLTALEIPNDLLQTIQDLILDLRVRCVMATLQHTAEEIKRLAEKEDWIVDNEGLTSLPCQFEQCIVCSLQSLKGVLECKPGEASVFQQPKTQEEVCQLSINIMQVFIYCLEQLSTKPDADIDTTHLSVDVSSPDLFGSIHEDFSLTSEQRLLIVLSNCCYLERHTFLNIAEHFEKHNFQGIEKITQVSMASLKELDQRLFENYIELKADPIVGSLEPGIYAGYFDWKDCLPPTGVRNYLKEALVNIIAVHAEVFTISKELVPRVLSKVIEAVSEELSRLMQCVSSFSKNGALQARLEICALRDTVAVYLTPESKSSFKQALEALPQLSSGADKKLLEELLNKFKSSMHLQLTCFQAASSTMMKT
Sequence of UniProt Q6PIW4 (Q6PIW4 whole entry, looked up): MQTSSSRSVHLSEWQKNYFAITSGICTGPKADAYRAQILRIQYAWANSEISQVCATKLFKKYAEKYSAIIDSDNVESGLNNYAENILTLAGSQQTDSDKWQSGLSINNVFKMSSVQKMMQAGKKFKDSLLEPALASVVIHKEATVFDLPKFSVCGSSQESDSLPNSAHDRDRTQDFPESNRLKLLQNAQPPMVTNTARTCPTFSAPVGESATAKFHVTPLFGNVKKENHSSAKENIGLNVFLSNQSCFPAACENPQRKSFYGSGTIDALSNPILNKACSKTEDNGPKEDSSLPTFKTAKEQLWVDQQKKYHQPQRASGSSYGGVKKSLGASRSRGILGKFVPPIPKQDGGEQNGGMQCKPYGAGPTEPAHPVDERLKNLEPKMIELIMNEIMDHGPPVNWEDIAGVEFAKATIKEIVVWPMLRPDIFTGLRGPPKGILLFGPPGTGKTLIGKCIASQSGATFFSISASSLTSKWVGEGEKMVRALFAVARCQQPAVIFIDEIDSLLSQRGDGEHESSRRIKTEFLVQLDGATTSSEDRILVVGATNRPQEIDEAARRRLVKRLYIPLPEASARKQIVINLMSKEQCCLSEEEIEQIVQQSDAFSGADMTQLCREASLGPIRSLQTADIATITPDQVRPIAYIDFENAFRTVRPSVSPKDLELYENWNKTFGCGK

Row | Target | log2 fold change (alvocidib) | log2 fold change (Tubastatin A) | log2 fold change [1] | log2 fold change (defactinib) | log2 fold change [2] | log2 fold change (encorafenib) | log2 fold change [3] | log2 fold change (alisertib) | log2 fold change [4] | log2 fold change (gefitinib) | log2 fold change (lapatinib) | log2 fold change (crizotinib) | log2 fold change [5] | log2 fold change (duvelisib) | log2 fold change (gandotinib) | log2 fold change (tozasertib) | log2 fold change (doramapimod) | log2 fold change [6] | log2 fold change (pictilisib) | log2 fold change (bafetinib)
1 | FAM76B (UniProt Q5HYJ3) | -0.019 | 0.012 | 0.068 | 0.076 | -0.002 | 0.013 | -0.146 | -0.02 | 0.016 | -0.018 | -0.049 | 0.028 | -0.19 | -0.02 | 0.023 | -0.021 | -0.016 | 0.269 (active) |  | 
2 | ESPL1 (UniProt Q14674) | 0.044 | -0.023 | 0.129 | -0.188 | 0.053 | 0.101 | -0.013 | 0.004 | -0.233 | -0.009 | 0.053 | -0.015 | 0.027 | -0.011 | 0.026 | 0.024 | -0.044 | 0.057 | 0.07 | -0.077
3 | DTYMK (UniProt P23919) | 0.037 | -0.095 | 0.01 | -0.006 | 0.04 | -0.061 | 0.283 (active) | 0.009 | -0.007 | -0.011 | 0.026 | -0.042 | 0.055 | 0.023 | -0.135 | 0.01 | 0.045 | -0.029 | -0.003 | 0.007
4 | FIGNL1 (UniProt Q6PIW4) | -0.018 | -0.189 | 0.014 | 0.05 | -0.018 | 0.041 | 0.069 | -0.003 | 0.005 | 0.01 | 0 | -0.078 | -0.035 | 0.002 | -0.071 | 0.003 | -0.018 | 0.007 | -0.03 | -0.024
5 | DSTN (UniProt P60981) | -0.011 | -0.089 | 0.015 | 0.002 | -0.072 | -0.011 | -0.071 | -0.013 | -0.02 | -0.043 | 0.01 | 0.007 | -0.02 | -0.001 | -0.023 | 0.031 | -0.015 | 0.019 | 0.008 | 0.057
6 | GCDH (UniProt Q92947) | 0.018 | -0.069 | -0.049 | 0.004 | 0.057 | -0.049 | 0.159 | 0.049 | 0.006 | -0.004 | 0.016 | -0.017 | 0.013 | 0.19 | -0.005 | 0.007 | -0.026 | -0.004 | 0.012 | 0.047
7 | FANCI (UniProt Q9NVI1) | 0.063 | -0.097 | 0.014 | 0.01 | -0.036 | 0.002 | 0.052 | 0 | 0.01 | -0.002 | -0.015 | -0.09 | 0.06 | 0.001 | -0.199 | 0.002 | -0.003 | -0.011 | -0.034 | -0.032
8 | EXOC2 (UniProt Q96KP1) | 0.025 | -0.107 | -0.012 | 0.046 | -0.048 | 0.031 | 0.027 | 0 | 0.007 | 0.005 | -0.016 | -0.099 | 0.017 | -0.032 | -0.185 | 0.001 | 0.042 | 0.059 | -0.011 | -0.056
9 | EIF2B3 (UniProt Q9NR50) | 0.071 | -0.103 | -0.009 | 0.008 | -0.012 | -0.007 | 0.057 | -0.016 | -0.007 | -0.041 | -0.007 | -0.061 | 0.234 (active) | 0.016 | -0.115 | -0.035 | 0.012 | -0.047 | -0.021 | -0.024
10 | DYNC1I2 isoform 2 (UniProt Q13409) | 0.065 | 0.002 | -0.02 | 0.001 | -0.039 | 0.011 | 0.056 |  | 0.096 |  | 0.029 | -0.031 | 0.096 | 0.015 | -0.132 | 0.001 | -0.011 | -0.012 | 0.078 | -0.041
11 | ESRRB isoform 1 (UniProt O95718) | 0.233 | -0.269 | -0.011 |  |  |  |  |  |  |  |  |  | 0.438 |  | -0.437 |  |  | -0.308 | 0.05 | 0.028
12 | EPB41, A0A2R8Y783 | -0.248 |  |  | 0.05 | -0.13 | -0.523 | 0.118 |  | 0.029 |  | -0.063 |  | 0.121 | -0.089 | -0.066 | 0.061 |  | -0.006 | 0.04 | 0.04
13 | EHHADH (UniProt Q08426) | 0.013 | 0.039 | -0.024 |  | 0.101 | 0.035 | -0.426 | 0.065 | -0.005 | 0.012 | -0.037 | -0.001 | 0.016 | 0.051 | -0.117 | 0.045 | 0.048 | 0 | 0.143 | 0.06
14 | EWSR1 (UniProt H7BY36) | 0.206 | 0.179 |  | 0.14 | 0.037 | 0.063 | -0.061 |  |  |  |  | -0.042 | 0.07 | -0.011 | -0.167 | 0.01 | -0.066 | 0.019 | 0.071 | 0.293
15 | EID1 (UniProt Q9Y6B2) | -0.061 | -0.004 | 0.036 |  | 0.046 | -0.057 | 0.072 | -0.067 |  | 0.022 |  |  | -0.02 | 0.604 (active) | 0.108 | -0.043 |  | 0.069 |  | 
16 | GAPVD1 (UniProt Q14C86) |  |  |  |  |  |  |  |  | 0.071 |  | 0.03 |  |  |  |  |  |  |  | -0.138 | 0.014
17 | FAT1 (UniProt Q14517) | -0.14 | 0.18 | 0 |  |  | 0.029 | 0.047 |  | 0.094 |  | -0.129 | -0.109 | 0.079 |  | 0.027 | -0.139 | 0.475 | 0.072 |  | 
18 | GC isoform 3 (UniProt P02774) | 0.105 | 0.087 |  | -0.003 | 0.244 | -0.018 | -0.049 |  |  |  |  | 0.029 | 0.173 | 0.133 | -0.025 | -0.004 | -0.081 | -0.075 |  | 
19 | EXO5 (UniProt Q9H790) |  | 0.018 | 0.068 |  |  |  |  |  |  |  |  | -0.113 |  |  |  |  | 0.061 |  | -0.43 (active) | -0.261
20 | EIF2B5, A0A3B3ITK8 |  |  |  |  |  |  |  | -0.014 | -0.03 | -0.08 | -0.108 |  |  |  |  |  |  |  |  | 
21 | FAT2 (UniProt Q9NYQ8) | -0.214 | -0.083 | -0.123 | -0.034 |  | -0.092 | 0.104 | -0.023 | 0.043 | 0.013 | -0.027 | -0.512 | -0.366 |  | 0.182 | 0.055 | -0.094 | 0.407 | -0.015 | -0.244
